High-throughput results from PubChem BioAssay.
BRCA1 expr up: activators of BRCA1 expression | MCF7-BRCA1-FFLuc reporter, luminescence, 48 h; response scale: scaled: vehicle 0%, 10 µM genistein 100% | Potency, µM (series often up to 46.1 µM), inactives show at the highest dose activation, most hits filed as activators | 1.1% of 380,000 active; note: nearly all actives have a fitted effect of over 80% in size
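48 h compound treatment of MCF7-BRCA1-FFLuc cells (phenol-red free MEM, 37 °C), then 15 min with luciferase substrate and luminescence imaging.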
VDR inhibitor: vitamin D3 receptor (human) inhibition. VDR-SRC2-3 peptide fluorescence polarization, 2 h. Potency, µM, for the others: max response, negative = inhibition, hits mostly inhibitors. 0.93% of 400,000 active. AID 504847; note: % is set by controls: 0 for no effect and ±100 for the full control effect
Target sequence (P11473 whole entry, looked up): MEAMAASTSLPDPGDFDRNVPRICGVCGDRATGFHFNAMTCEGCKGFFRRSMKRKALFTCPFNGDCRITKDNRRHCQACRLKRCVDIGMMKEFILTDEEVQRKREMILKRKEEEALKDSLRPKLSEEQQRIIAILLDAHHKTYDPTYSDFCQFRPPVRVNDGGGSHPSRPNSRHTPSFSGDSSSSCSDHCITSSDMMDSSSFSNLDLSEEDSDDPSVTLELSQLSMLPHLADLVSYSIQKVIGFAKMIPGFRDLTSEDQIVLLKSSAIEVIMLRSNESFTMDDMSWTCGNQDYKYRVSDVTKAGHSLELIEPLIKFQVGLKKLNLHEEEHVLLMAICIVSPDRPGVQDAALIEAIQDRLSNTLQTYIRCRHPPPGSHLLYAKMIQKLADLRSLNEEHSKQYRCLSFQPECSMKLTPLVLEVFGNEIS
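Measured by FP: displacement of SRC2-3 coactivator peptide from VDR by library compounds, following a two-hour ambient incubation.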
PLK1 PBD inh: blocks phosphopeptide binding to human PLK1 polo-box domain. P53350. Plk1 PBD binding of FITC phosphopeptide, fluorescence polarization. Potency, µM, inactives show max response, negative = inhibition, most hits filed as inhibitors. 2.8% of 360,000 active; note: series mostly up to about 57 µM; % is set by controls: 0 for no effect and ±100 for the full control effect; nearly all actives have a fitted effect of over 65% in size
Tb PFK inh: T. brucei PFK enzyme inhibition; AID 485367; Potency, µM (top dose mostly 57.5 µM), without a hit: at the top dose activity, negative = inhibition, actives largely listed as inhibitors; 0.17% of 330,000 active; O15648; T. brucei PFK, ADP-Glo luminescence;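 note: 0% = uninhibited 1x PFK enzyme wells and -100% = no-enzyme wells; nearly all actives have a fitted effect of over 60% in size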
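Compounds were pin-transferred as a titration series up to 57 uM into substrate buffer (0.5 mM F6P, 0.1 mM ATP, pH 8.0), then 1.25 nM PFK was added and reactions ran 45 min before ADP-Glo detection.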
Active calls of the source: *; ! = a repeat was not active. Only some compounds are listed: those with a hit (about 3.9% of all), similar ones and a draw of the others. Calls come from the whole dose curve; as a rule, active = well fitted curve in the direction sought with a large enough effect; inconclusive = small, poorly fitted or top-dose-only effect, or another doubt; inactive = no such curve, though single readings can be large; an effect the other way counts as inactive or inconclusive. Potency is the fitted concentration of half-maximal effect.

How did COc1ccc(N)cc1S(=O)(=O)Nc1ccccc1Cl do in these assays?
BRCA1 expr up: 0%; VDR inhibitor: -7%; PLK1 PBD inh: -9%; Tb PFK inh: -2%

What do the screens show for `CCC1S/C(=N/C(=O)NC2CCCCC2)NC1=O` (centres undefined)?
BRCA1 expr up: 76%; VDR inhibitor: -1%; PLK1 PBD inh: 2%; Tb PFK inh: -3%

Results for COc1ccc(-c2csc(NC(=O)c3ccccc3F)c2C(=O)O)cc1 ?
BRCA1 expr up: 6.3µM*; VDR inhibitor: 0%; PLK1 PBD inh: -6%; Tb PFK inh: 0%

What do the screens show for `CCCOc1ccc(C(=O)CCN2CCCCC2)cc1`?
BRCA1 expr up: -52%; VDR inhibitor: 40µM*; PLK1 PBD inh: 13µM*; Tb PFK inh: -7%

What do the screens show for `C=CCN(C(=O)C1CSC2(C)CCC(=O)N12)c1nc(-c2ccccc2)cs1` (centres undefined)?
BRCA1 expr up: 4%; VDR inhibitor: -20%; PLK1 PBD inh: -12%; Tb PFK inh: -1%

Results for CCOc1cc(C(=S)N2CCOCC2)ccc1OC ?
BRCA1 expr up: 6%; VDR inhibitor: -1%; PLK1 PBD inh: 24µM*; Tb PFK inh: 0%

Results for O=C(Cc1cnn(-c2ccccc2)c1)c1ccc(O)c(O)c1O ?
BRCA1 expr up: 5.6µM*; VDR inhibitor: -2%; PLK1 PBD inh: inconclusive; Tb PFK inh: -11%

How did O=S1(=O)c2ccccc2N(Cc2ccc(Cl)cc2F)c2ccccc21 do in these assays?
VDR inhibitor: 0%

How did CN1CCCN(Cc2nc(-c3ccc(Cl)cc3)no2)CC1 do in these assays?
BRCA1 expr up: 13µM*; VDR inhibitor: 8%; PLK1 PBD inh: inconclusive; Tb PFK inh: 1%

Results for CC12CCC(=O)C=C1CCC1C2CCC2(C)C(c3csc(N)n3)CCC12 (centres undefined) ?
BRCA1 expr up: -90%; VDR inhibitor: -6%; PLK1 PBD inh: 2%

How did Cc1ccc(S(=O)(=O)NCC(=O)NCC(=O)OCC(=O)N2CC(=O)Nc3ccccc32)cc1C do in these assays?
BRCA1 expr up: -7%; VDR inhibitor: -12%; PLK1 PBD inh: 17µM*; Tb PFK inh: 2%

Results for CCc1nnc(NC(=O)c2ccc(NC(=O)C(C)C)cc2)s1 ?
BRCA1 expr up: 11µM*; VDR inhibitor: -11%; PLK1 PBD inh: -9%; Tb PFK inh: 0%

How did COc1cccc(C(C[N+](=O)[O-])c2c(C)[nH]n(-c3ccccc3)c2=O)c1 (centres undefined) do in these assays?
BRCA1 expr up: -2%; VDR inhibitor: inconclusive; PLK1 PBD inh: 30µM*; Tb PFK inh: 29%

How did Cc1cc(C(=O)N/N=C/c2sccc2C)no1 do in these assays?
BRCA1 expr up: 47%; VDR inhibitor: -14%; PLK1 PBD inh: -9%; Tb PFK inh: 0%

How did CCc1c(C)sc(NC(=O)c2cc(C3CC3)on2)c1C#N do in these assays?
BRCA1 expr up: 2%; VDR inhibitor: -11%; PLK1 PBD inh: inconclusive; Tb PFK inh: 5%

What do the screens show for `Cc1ccc(SC[C@H](CC(C)C)N2CCN(CCc3ccccc3)CCC2=O)cc1`?
BRCA1 expr up: 35%; VDR inhibitor: 2%; PLK1 PBD inh: -4%; Tb PFK inh: 16%

What do the screens show for `O=C1O[C@H](CN2CCOCC2)CN1/N=C\c1ccc([N+](=O)[O-])o1`?
VDR inhibitor: 28µM*

What do the screens show for `CN1C(=O)NC2(O)C(=O)c3ccccc3C12O` (centres undefined)?
BRCA1 expr up: -5%; VDR inhibitor: inconclusive; PLK1 PBD inh: 2.7µM*; Tb PFK inh: -1%

Results for CC(=O)c1cccc(S(=O)(=O)NC2CC2)c1 ?
BRCA1 expr up: -10%; VDR inhibitor: -4%; PLK1 PBD inh: 27µM*; Tb PFK inh: 1%

What do the screens show for `COc1ccc(N2CC(NC(=O)C3CCCCC3)CC2=O)cc1OC` (centres undefined)?
BRCA1 expr up: 8%; VDR inhibitor: 5%

How did CCCCCC(=O)Nc1cccc(C2=NOC3(C2)C[C@@H](C(N)=O)N(C(=O)c2cc([N+](=O)[O-])cc([N+](=O)[O-])c2C)C3)c1 (some centres undefined) do in these assays?
BRCA1 expr up: -6%; VDR inhibitor: 13%; PLK1 PBD inh: -5%; Tb PFK inh: 3%

How did Cc1cc(N/N=C/c2cccc(Cl)c2)nc(-n2nc(C)cc2C)n1 do in these assays?
BRCA1 expr up: -75%; VDR inhibitor: -19%; PLK1 PBD inh: -1%; Tb PFK inh: 1%

What do the screens show for `Cc1cccnc1Nc1nc(-c2ccc(O)cc2)cs1`?
BRCA1 expr up: 4.5µM*; VDR inhibitor: -10%; PLK1 PBD inh: -15%; Tb PFK inh: 8%

Results for CCOc1ccccc1N=CC1=C(O)CC(c2ccccc2)CC1=O (centres undefined) ?
BRCA1 expr up: -28%; VDR inhibitor: -9%; PLK1 PBD inh: 12%; Tb PFK inh: 5%

What do the screens show for `COc1ccc(C(=O)C[n+]2cc(Br)cc3ccccc32)cc1`?
BRCA1 expr up: -35%

What do the screens show for `S=c1nc(C2CC2)[nH]c2ccccc12`?
BRCA1 expr up: -2%; VDR inhibitor: inconclusive; PLK1 PBD inh: 24µM*; Tb PFK inh: -10%

Results for Cc1cc(S(=O)(=O)Nc2cc3c(cc2Cl)n(C)c(=O)c(=O)n3C)ccc1F ?
VDR inhibitor: -5%

Results for CCC(=O)Nc1ccc2nc(C3CC3)n(Cc3ccccc3)c(=O)c2c1 ?
BRCA1 expr up: 4µM*; VDR inhibitor: 3%; PLK1 PBD inh: -5%; Tb PFK inh: 4%

Results for Cc1ccc(NC(=O)Nc2ccc3c(c2)OCO3)cc1F ?
BRCA1 expr up: 0.89µM*; VDR inhibitor: -10%; PLK1 PBD inh: 0%; Tb PFK inh: 4%

What do the screens show for `C/C=C/C=C\C(=O)Nc1cccc(C2=NOC3(C2)C[C@@H](C(N)=O)N(C(=O)c2cc([N+](=O)[O-])cc([N+](=O)[O-])c2C)C3)c1` (some centres undefined)?
BRCA1 expr up: 0%; VDR inhibitor: inconclusive; PLK1 PBD inh: 34µM*; Tb PFK inh: -4%

Results for O=C(CSc1ncc(-c2ccccc2)nn1)NCc1ccco1 ?
BRCA1 expr up: 8%; VDR inhibitor: 3%; PLK1 PBD inh: -13%; Tb PFK inh: 29%

What do the screens show for `CC1=C(/C=C/C(C)=C/C=C/C(C)=C/C(=O)O)C(C)(C)CCC1`?
BRCA1 expr up: -12%; VDR inhibitor: 45µM*!; PLK1 PBD inh: inconclusive; Tb PFK inh: 0%

How did CCOc1ccc(N/C=C\C(=O)c2ccc3c(c2)OCO3)cc1 do in these assays?
BRCA1 expr up: 4.5µM*; VDR inhibitor: -24%; PLK1 PBD inh: -6%

Results for COC(=O)[C@H](C)NC(=O)NCCC1=CCCCC1 ?
BRCA1 expr up: 4%; VDR inhibitor: -25%; PLK1 PBD inh: 30µM*; Tb PFK inh: 0%

Results for O=c1c2ccccc2sc2ccc(NCCCN3CCOCC3)cc12 ?
BRCA1 expr up: 11µM*; VDR inhibitor: -18%; PLK1 PBD inh: 3%

Results for CCCC(=O)c1cc(F)c(N2CCOCC2)cc1C ?
BRCA1 expr up: 45%; VDR inhibitor: -6%; PLK1 PBD inh: 24µM*; Tb PFK inh: -6%

How did COC(=O)CC1c2ccccc2C(Cc2ccc3c(c2)OCO3)=C(C)N1C(=O)OC (centres undefined) do in these assays?
VDR inhibitor: -2%

Results for CCOC(=O)CCCCCC(=O)Nc1ccc2c(c1)CC(=O)N([C@H](C)CO)C[C@H](C)[C@H](CN(C)S(=O)(=O)c1ccc(OC)cc1)O2 ?
BRCA1 expr up: -4%; VDR inhibitor: -12%; PLK1 PBD inh: -2%; Tb PFK inh: 9%
